Reference: the OligoGym collection

Each sequence was assayed against CDC42SE1 (assay: pooled miR-30 sensor sort-seq; sequence = guide strand). Settings: shRNA.

Sequence | sensor-assay potency score (higher = more potent)
TGAACTGCACCTGTCATGGCAA | -0.419
TTGGATCTCATCTGCTCCTGAA | -0.616
ATCATGGTCCGGTCAATCCGTC | -1.39
TGCTCCATGGCCTATCTCGGTT | -1.52
TTCTCTTCTTCTTCGGCTGGGG | -0.102
TCATGGCAAGTCCATCTCCGGC | -1.88
ATCTCATCTGCTCCTGAACTGC | -1.52
TTTCTCTACCACACAGCAGCCC | -0.51
TCTTCTTCTTCGGCTGGGGTTT | -1.24

These sequences were tested against CDCA7L in the same assay as above. Settings: shRNA.

Sequence | sensor-assay potency score (higher = more potent)
AAACTCTTCATCATCACTGGGG | 0.515
TAGTGAGTCAAAACTATCGCAG | -0.978
TAAAAATTCTTCTTAGCTCTTC | 0.664
TAGACCTGCTTCTTCTAGGGGT | 0.0946
TTCTGTATAAAAACACAACTGT | -0.22
TTTTCTAAGTCCTCTTCGGTGA | 0.0411
TATACGGTGACGTCGTCTGTAC | -0.513
TATCATAGATTTTATCTCGAAC | -0.423
TTCGGTGATATCCTCCACTGGC | 0.00353
TAGCCTTATCTTCTTCTTCATC | -1.31
TCGCACACCACAGCAACCCTGG | -0.788

Each sequence was assayed against CDCA8 in the same assay as above. Settings: shRNA.

Sequence | sensor-assay potency score (higher = more potent)
TTACCTTTCGTGTTTTGGCAGA | -0.552
TTCATCTACCTGTATTACCTTT | -0.507
TTCACGGTCGAAGTCTTTCAGA | -1.11
TATCTGAGCCTAAACCTCCCGG | -0.819
TATCATTTCATCTACCTGTATT | -1.16
TTGCTTGATTCGTATTTCCACT | -0.831
TCTACCTGTATTACCTTTCGTG | -0.22
TAAACATAAAACACTGCTCCAC | -0.305
TTTGCTGTCAGCAAGAGGGCTG | -0.00778
TTCGTATTTCCACTTCACGGTC | -0.813
TTGGTCTTCAGTAAACAGGGAT | -0.3

Each sequence was assayed against CDH19 in the same assay as above. Settings: shRNA.

Sequence | sensor-assay potency score (higher = more potent)
ATCAGTATTAGCTTCTTCGAGC | -1.26
TACTTGTAGTGATTGTACCATT | -0.931
TAACTTTTGCTCTAATACCGTA | -0.771
TTGTTCCAGACAACGCTCCTGG | -0.175
TTAATTAATACACTTGTTGTTC | -0.144
TTGATATTGAACACTTTGCTCC | -0.145
TTATCTATGATTGTAAAACTTG | -0.902
TTTCTCAGGAAATAGAATCTGT | 0.0652
TAGTCTGAATTACCTGACCAGA | -1.28
